ELG1 DNA repair – qHTS screen for small molecules that inhibit ELG1-dependent DNA repair in human embryonic kidney (HEK293T) cells expressing luciferase-tagged ELG1 | HEK293T ELG1-luciferase reporter, luminescence, 16 h; DNA damage induced by 5-fluorouridine | Potency, µM (top dose mostly 46.1 µM), actives largely listed as inhibitors | hit rate 2.3% among 330,000 | AID 504467, 2011; note: nearly all actives have a fitted effect of over 55% in size
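5-Fluorouridine DNA damage + compound/DMSO, 2,000 cells/well, 16 h, 37 °C/5% CO2. ONE-Glo, 30 min RT, luminescence. Readout = decrease in reporter signal.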
ELG1 genotoxic – qHTS screen for small molecules that induce genotoxicity in human embryonic kidney (HEK293T) cells expressing luciferase-tagged ELG1; HEK293T ELG1-luciferase reporter, luminescence, 16 h; AID 504466, 2011; Potency, µM (titrated, usually from 46 µM), actives largely listed as activators; hit rate 1.3% among 330,000; note: nearly all actives have a fitted effect of over 60% in size
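Genotoxic stress is detected as increased luminescence from luciferase-tagged ELG1 in HEK293T cells, measured with ONE-Glo after a 16 hr treatment at 37 °C.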
Rab9 promoter act – qHTS Assay for Rab9 Promoter Activators; AID 485297, 2010; Potency, µM (top dose mostly 9.22 µM), hits mostly activators; hit rate 2.8% among 320,000; Huh7 Rab9 promoter-luciferase reporter, luminescence, 24 h; note: nearly all actives have a fitted effect of over 60% in size
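Huh7 cells stably carrying a Rab9 promoter-luciferase reporter, 1500 cells per well in OP-MEM I with 10% FBS, treated with compound 24 hours at 37C. Luciferase activity read by luminescence after 10 minutes with Amplite reagent.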
NPC1 prom act – qHTS Assay for NPC1 Promoter Activators; Potency, µM (titrated, usually from 9.22 µM), most hits filed as activators; Huh7 NPC1 promoter luciferase reporter, 24 h; hit rate 2.4% among 320,000; note: nearly all actives have a fitted effect of over 60% in size
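Luciferase expression driven by the NPC1 promoter was measured in stably transfected Huh7 cells after a 24 h compound incubation, using a luciferase reagent and a luminescence read.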
FLuc modulator – qHTS profiling assay for firefly luciferase inhibitor/activator using purifed enzyme and Km concentrations of substrates (counterscreen for miR-21 project); purified FLuc, Km substrates, luminescence inhibition; Potency, µM (doses to about 57.5 µM), usual class: inhibitors; AID 588342, 2011; Luciferin 4-monooxygenase (Photinus pyralis), P08659; hit rate 6.9% among 360,000; note: nearly all actives have a fitted effect of over 55% in size
Target sequence (P08659 whole entry, looked up): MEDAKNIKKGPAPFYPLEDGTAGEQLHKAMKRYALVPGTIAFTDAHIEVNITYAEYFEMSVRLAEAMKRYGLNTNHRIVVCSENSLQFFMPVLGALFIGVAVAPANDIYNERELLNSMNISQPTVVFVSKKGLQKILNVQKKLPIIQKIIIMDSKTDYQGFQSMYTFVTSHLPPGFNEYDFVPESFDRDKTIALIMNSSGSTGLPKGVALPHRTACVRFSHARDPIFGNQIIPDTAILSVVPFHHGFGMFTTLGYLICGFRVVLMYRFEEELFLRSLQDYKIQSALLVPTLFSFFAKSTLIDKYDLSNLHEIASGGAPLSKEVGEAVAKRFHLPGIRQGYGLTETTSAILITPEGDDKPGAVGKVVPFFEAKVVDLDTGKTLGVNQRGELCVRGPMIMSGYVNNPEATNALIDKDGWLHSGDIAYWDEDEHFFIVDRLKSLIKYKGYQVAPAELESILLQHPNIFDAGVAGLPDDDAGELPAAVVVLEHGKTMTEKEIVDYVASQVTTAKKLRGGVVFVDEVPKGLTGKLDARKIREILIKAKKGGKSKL
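Purified P. pyralis luciferase (10nM final) with 10uM D-luciferin and 10uM ATP (Km levels) in 50mM Tris acetate pH 7.5, 10mM Mg acetate, 0.01% Tween-20, 0.05% BSA; qHTS 6-point titration, ~60 µM downward; luminescence read.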
SMN2 splice enh – qHTS Assay for Enhancers of SMN2 Splice Variant Expression. Potency, µM (highest dose often 46.1 µM), actives largely listed as activators. HEK293 SMN2-luciferase splicing reporter, luminescence, 30-36 h. hit rate 2.8% among 210,000; note: nearly all actives have a fitted effect of over 55% in size
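HEK293 cells carry an SMN2 […]–luciferase reporter in which exon 7 inclusion puts luciferase in frame. Cells were plated 10-12 h before compound addition, then incubated 30-36 h at 37C. ONE-Glo luminescence was read; sodium butyrate at 4.5 mM final served as control.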
Hits are given with their value; i = inactive; ? = inconclusive; nt = no result given; [ ] = another dose, or the depositor's remark. Shown are actives, neighbours in structure and some others; about 9.2% of the full set was active somewhere. Calls come from the whole dose curve; as a rule, active = well fitted curve in the direction sought with a large enough effect; inconclusive = small, poorly fitted or top-dose-only effect, or another doubt; inactive = no such curve, though single readings can be large; an effect the other way counts as inactive or inconclusive.

SMILES	ELG1 DNA repair	ELG1 genotoxic	Rab9 promoter act	NPC1 prom act	FLuc modulator	SMN2 splice enh
COc1ccccc1N1CCN(C(=O)CSc2n[nH]c(-c3ccccc3)n2)CC1	nt	nt	nt	nt	i	nt
O=C(Nc1nc2ccccc2[nH]1)c1cccc([N+](=O)[O-])c1	?	i	1.4µM	3.5µM	?	11µM
Cc1ccc(/C=C(\NC(=O)c2ccccc2)C(=O)N2CCCC2C(=O)O)cc1 (stereo not drawn)	i	i	i	i	i	i
CCc1ccc(OCC(=O)NNC(=O)CNC(=O)c2ccc(Br)o2)cc1	i	i	i	i	?	nt
Cc1cc(NC(=O)c2ccc3[nH]c(C)c(C)c3c2)ccn1	i	i	i	i	15µM	nt
CCOC(=O)c1cccc(NC(=O)c2cc3cc4ccc(C)cc4nc3o2)c1	nt	nt	nt	nt	i	i
Cc1cc(C(=O)COC(=O)c2ccc[nH]c2=O)c(C)n1-c1ccc(F)cc1	?	?	0.35µM	0.56µM	3.4µM	5µM
Cc1[nH]n(-c2ccccc2)c(=O)c1C(=O)Nc1ccccc1	?	i	i	i	17µM	nt
O=[N+]([O-])c1cccc(-c2cn3ccccc3n2)c1	i	i	i	i	i	nt
O=[N+]([O-])c1c(NCCCO)cc(N2CCN(Cc3ccc4c(c3)OCO4)CC2)c2nonc12	23µM	i	i	i	i	i
COc1ccc(OC)c(CCNC(=O)C2CCN(c3ncnc4c3nc3n4CCCCC3)CC2)c1	?	i	i	i	i	nt
CC1CCN(S(=O)(=O)c2ccc3c(c2)c(=O)c(C(=O)NC2CCCC2)cn3C)CC1	i	i	i	i	i	i
c1ccc(-c2csc(N3CCN(c4ccccn4)CC3)n2)cc1	?	i	?	?	11µM	i
CCN(CC)c1ccc(C(=O)OCC(=O)Nc2sccc2C#N)cc1	?	?	2.8µM	3.2µM	12µM	10µM
Cc1ccc(OCC(=O)N/N=C/c2cccn2C)cc1C	i	i	i	i	?	nt
COc1cccc(-c2ncnn2-c2sc3c(c2C#N)CCCCC3)c1OC	nt	nt	nt	nt	0.953µM	i
C=C1Cc2c(Cl)cc3[nH]c4c5c3c2[C@@]2(O)[C@@H]1C[C@@H]2C(C)(C)O[C@H]5[C@@H]1CC[C@@]2(O)[C@@]35O[C@@H]3[C@@H](O)[C@@H](C(=O)O)O[C@H]5CC[C@]2(C)[C@@]41C	nt	nt	nt	nt	nt	i
Cc1cc(=O)n2[nH]c(-c3ccc(Cl)cc3)cc2n1	?	i	3.5µM	?	12µM	14µM
C/C(=N\Nc1nnc2c3ccccc3n(C)c2n1)c1ccc(C)o1	16µM	i	i	i	17µM	i
O=C1c2ccccc2-c2nnc(-c3ccc(F)cc3)cc21	?	?	0.32µM	?	0.43µM	2.5µM
O=C(Nc1cccc(C(F)(F)F)c1)c1cnn(-c2cccc(F)c2)c1C1CCNCC1	nt	nt	nt	nt	i	nt
CCCCC(=O)Nc1nnc(/C=C/c2ccc(OC)cc2)s1	i	i	i	i	i	nt
NS(=O)(=O)c1ccc(CCNC(=O)COC(=O)CCc2ccccc2)cc1	i	i	i	i	i	i
CCCN(C(=O)c1cc2c(s1)-c1c(C)cccc1OC2)c1ccc(OCC)cc1	nt	nt	nt	nt	i	i
CCN1C(=O)C(CC(=O)Nc2ccc(OC)cc2)N(CCc2ccccc2F)C1=S (stereo not drawn)	16µM	i	i	i	i	nt
SMILES	ELG1 DNA repair	ELG1 genotoxic	Rab9 promoter act	NPC1 prom act	FLuc modulator	SMN2 splice enh
COC(=O)c1cc(C)nc2c1c(=O)nc(SCc1cccc(C(F)(F)F)c1)n2C1CC1	nt	nt	nt	nt	i	nt
CCC12CSc3nc(Cl)ccc3N1C(=O)C(=O)N2C (stereo not drawn)	i	i	i	i	i	nt
COc1ccc(C(=O)Nc2nc3cc4c(cc3s2)OCCO4)c(OC)c1	?	?	i	i	0.95µM	nt
Oc1ccc(/C=N/N=C/c2ccc(O)c(O)c2)cc1O	i	i	i	i	15µM	nt
COc1cc2nc(SCC(=O)Nc3cccc(C)c3)n3nc(CCn4c(C)nc5ccccc54)nc3c2cc1OC	nt	nt	nt	nt	i	i
O=C(NC1CCCC1)c1cnn2c(C(F)(F)F)cc(-c3ccc4c(c3)OCO4)nc12	4.11µM	i	i	i	i	i
Cc1cccc(NC(=O)c2onc3c2CCCC3)c1C	?	?	2.82µM	4.47µM	7.57µM	i
Cc1ccc(-n2nnc(-c3nccn3C)n2)cc1	?	1.8µM	0.35µM	0.5µM	1.3µM	nt
CC1(C)Cc2c(cnn2-c2ccc(F)cc2)C(NC(=O)CCN2CCCC2=O)C1 (stereo not drawn)	?	i	i	i	?	nt
Cc1cc2nc(-c3ccc(NC(=O)c4ccc(OCC(C)C)cc4)cc3)oc2cc1C	nt	nt	nt	nt	i	i
Cc1cc(NC(=O)c2ccccc2NS(=O)(=O)c2c(C)c(C)cc(C)c2C)no1	i	i	i	i	i	i
Cc1ccccc1/C=N/Nc1ccnc2cc(Cl)ccc12	?	i	i	i	?	i
CC(C)C(=O)OC1CCS(=O)(=O)c2sccc21 (stereo not drawn)	i	i	i	i	i	i
COc1cccc(-c2nc3ccccc3s2)c1	?	2.1µM	?	i	0.85µM	?
CC(=O)N1C(O)CC(C)N1c1ccccc1 (stereo not drawn)	i	i	i	i	i	?
C=CCn1cccc(C(=O)Nc2ccc(OC)c(Cl)c2)c1=O	?	i	?	?	19µM	nt
c1nc2ccc(Cc3ccc4nc[nH]c4c3)cc2[nH]1	i	i	i	i	i	nt
CCOC(=O)c1c(C)[nH]c(C(=O)CSc2ccc(Cl)cc2)c1C	?	?	?	?	6.01µM	11.2µM
Cc1csc(NC(=O)CSc2nc3sc(C)c(C)c3c(=O)[nH]2)n1	?	i	i	i	i	i
COc1ccc2cc(C(=O)NCc3ccccc3)c(=Nc3ccc(C(=O)O)cc3)oc2c1	?	i	i	i	i	i
O=C(COc1ccccc1Cl)N(Cc1cccc(F)c1)C1CCS(=O)(=O)C1 (stereo not drawn)	nt	nt	nt	nt	i	i
CCc1nc2nc(C)c(NS(=O)(=O)c3ccc(C(C)(C)C)cc3)c(=O)n2[nH]1	nt	nt	nt	nt	?	i
COc1ccc2nc(NC(=O)Nc3ccccc3OC)sc2c1	?	?	0.631µM	?	0.953µM	nt
Cc1cccc(-n2c(CCN3C(=O)c4ccccc4C3=O)nc3ccccc3c2=O)n1	i	i	i	i	i	i
C=CCNc1nc(-c2ccc(Cl)cc2)cs1	?	i	2µM	2.8µM	1.3µM	25µM
